Measured values as given in the supplement of paper PMC12350171.
Structures can show the parent of a compound that is named as a salt.

Legend:
Conditions in all cases: 20 µM
[1] = test system: Haemophilus parainfluenzae; test: growth AUC normalised to DMSO control (fraction of control); higher = less growth inhibition, active = hit call of the paper
How it was run: (§1)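 Three biological replicates were carried out, with OD578 read hourly for 24 h. Before inoculation at a starting OD578 of 0.01, pathogens were passaged anaerobically twice; plates were pre-reduced mGAM containing 20 μM compound and 1% DMSO, sealed with breathable membranes, and the Haemophilus parainfluenzae medium carried added hemin and NAD. Area under each growth curve was calculated by the trapezoidal rule up to the exponential-to-stationary transition and normalised to DMSO controls on the same plate.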

[2] = test system: Salmonella enterica typhimurium; test: as above
How it was run: as §1

Shigella flexneri = test: as above
How it was run: as §1

Vibrio cholerae = test: as above
How it was run: as §1

[3] = test system: Yersinia pseudotuberculosis; test: as above
How it was run: as §1

P. vulgatus RND KO = test: growth AUC normalised to DMSO control (median) (fraction of control); higher = less growth inhibition, active = hit call of the paper
How it was run: (§2)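 Area under the growth curve, calculated by the trapezoidal rule up to entry into stationary phase, was normalised to vehicle wells on the same plate. Strains had been passaged twice overnight without oxygen and then grown in mGAM in 96-well plates from OD578 0.01, each with an approved-drug library compound at 20 μM in 1% DMSO. OD578 was read hourly over 24 h in an anaerobic incubator, and the median of three biological replicates is given.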

P. vulgatus WT = test: as above
How it was run: as §2

[4] = test system: S. enterica typhimurium WT; test: as above
How it was run: as §2

[5] = test system: S. enterica typhimurium tolC KO; test: as above
How it was run: as §2

Measured: growth AUC normalised to DMSO control
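Throughout, for growth AUC normalised to DMSO control (median): active when median AUC fell below 0.1.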

CC1C=CC=CCCC=CC=CC=CC=CC(OC2OC(C)C(O)C(N)C2O)CC2OC(O)(CC(O)C(O)CCC(O)CC(O)CC(O)CC(=O)OC(C)C(C)C1O)CC(O)C2C(=O)O (stereo not drawn) [Nystatine]
inactive: [1] 0.988 | [2] 0.992 | Shigella flexneri 0.959 | Vibrio cholerae 0.994 | [3] 0.989 | P. vulgatus RND KO 0.988 | P. vulgatus WT 0.996 | [4] 0.997 | [5] 1

CC(C)CC(N(C)C)C1(c2ccc(Cl)cc2)CCC1 (stereo not drawn) [Sibutramine hydrochloride]
inactive: [1] 0.969 | [2] 1 | Shigella flexneri 0.971 | Vibrio cholerae 0.967 | [3] 1 | P. vulgatus RND KO 1.02 | P. vulgatus WT 1.02 | [4] 1 | [5] 0.999

c1ccc2c(c1)OCC(C1=NCCN1)O2 (stereo not drawn) [Idazoxan hydrochloride]
inactive: [1] 1.01 | [2] 1.02 | Shigella flexneri 1.02 | Vibrio cholerae 1.02 | [3] 0.982 | P. vulgatus RND KO 0.997 | P. vulgatus WT 0.98 | [4] 0.999 | [5] 0.998

NCCCNCCSP(=O)(O)O [Amifostine]
inactive: [1] 1.02 | [2] 1.02 | Shigella flexneri 0.99 | Vibrio cholerae 1.01 | [3] 0.992 | P. vulgatus RND KO 1.02 | P. vulgatus WT 1.07 | [4] 1.02 | [5] 1.01

COc1ccc(C(CN(C)C)C2(O)CCCCC2)cc1 (stereo not drawn) [Venlafaxine]
inactive: [1] 1.33 | [2] 0.98 | Shigella flexneri 0.957 | Vibrio cholerae 0.984 | [3] 1.08 | P. vulgatus RND KO 0.997 | P. vulgatus WT 0.999 | [4] 0.997 | [5] 1

C[C@]12CC[C@H](O)C[C@@H]1CC[C@@H]1[C@@H]2CC[C@]2(C)C(=O)CC[C@@H]12 [Epiandrosterone]
inactive: [1] 1 | [2] 0.987 | Shigella flexneri 0.99 | Vibrio cholerae 1.19 | [3] 0.997 | P. vulgatus RND KO 1 | P. vulgatus WT 1.03 | [4] 1 | [5] 0.951

C=C1C[C@@H]2[C@H](CC[C@]3(C)C(=O)CC[C@@H]23)[C@@]2(C)C=CC(=O)C=C12 [Exemestane]
inactive: [1] 0.967 | [2] 0.985 | Shigella flexneri 0.953 | Vibrio cholerae 0.964 | [3] 1 | P. vulgatus RND KO 0.978 | P. vulgatus WT 0.969 | [4] 0.996 | [5] 0.935

C[C@@H]1C[C@@H]([C@H](O)CC2CC(=O)NC(=O)C2)C(=O)[C@@H](C)C1 [Cycloheximide]
inactive: [1] 1.03 | [2] 1 | Shigella flexneri 1.04 | Vibrio cholerae 1.01 | [3] 0.999 | P. vulgatus RND KO 1.01 | P. vulgatus WT 1.01 | [4] 0.999 | [5] 0.999

O=c1c2ccccc2[se]n1-c1ccccc1 [Ebselen]
inactive: [1] 0.874 | [2] 0.987 | Shigella flexneri 1.03 | Vibrio cholerae 0.999 | [3] 0.974 | P. vulgatus RND KO 1.04 | P. vulgatus WT 1.02 | [4] 1.02 | [5] 0.971

CCC(=O)O[C@H]1CC[C@H]2[C@@H]3CCC4=CC(=O)CC[C@]4(C)[C@H]3CC[C@]12C [Testosterone propionate]
inactive: [1] 1.06 | [2] 1.02 | Shigella flexneri 1.03 | Vibrio cholerae 1.04 | [3] 0.989 | P. vulgatus RND KO 1 | P. vulgatus WT 1.01 | [4] 1.02 | [5] 0.911

CC(=O)O[C@H]1CC[C@@]2(C)C(=CC[C@@H]3[C@@H]2CC[C@]2(C)C(=O)CC[C@@H]32)C1 [Dehydroisoandosterone 3-acetate]
inactive: [1] 0.989 | [2] 0.995 | Shigella flexneri 0.966 | Vibrio cholerae 0.988 | [3] 1 | P. vulgatus RND KO 0.976 | P. vulgatus WT 0.952 | [4] 0.991 | [5] 0.903

CC(=O)O[C@H]1C[C@H](O[C@H]2[C@@H](O)C[C@H](O[C@H]3[C@@H](O)C[C@H](O[C@H]4CC[C@@]5(C)[C@H](CC[C@@H]6[C@@H]5C[C@@H](O)[C@]5(C)[C@@H](C7=CC(=O)OC7)CC[C@]65O)C4)O[C@@H]3C)O[C@@H]2C)O[C@H](C)[C@H]1O[C@@H]1O[C@H](CO)[C@@H](O)[C@H](O)[C@H]1O [Lanatoside C]
inactive: [1] 1.04 | [2] 1.01 | Shigella flexneri 1.01 | Vibrio cholerae 1.02 | [3] 0.984 | P. vulgatus RND KO 1.01 | P. vulgatus WT 1.06 | [4] 1.01 | [5] 0.997
